Source: PubChem BioAssay (National Center for Advancing Translational Sciences (NCATS))
Compounds with a hit are over-represented: about 12% of the library has one in this group of screens.
JMJD2A Tudor inh: inhibitors of human JMJD2A Tudor domain; O75164; AlphaScreen JMJD2A-Tudor / H3K4me3 peptide binding; Potency, µM (top dose mostly 114 µM), hits mostly inhibitors; actives 4.4% (n = 390,000); further: nearly all actives have a fitted effect of over 50% in size
HP1b binding inh: inhibitors of HP1-beta chromodomain binding to methylated histone tails; P83916; AlphaScreen HP1-beta / biotin-H3K9me3 peptide binding; Potency, µM (doses to about 114 µM), usual class: inhibitors; actives 0.56% (n = 390,000); AID 540317; further: nearly all actives have a fitted effect of over 70% in size
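HP1-beta protein (50 nM final) preincubated 30 min at room temperature with biotinylated H3(1-18)K9me3 peptide (50 nM) in PBS pH 7.4, 0.01% Tween-20, then compound added for 30 min. AlphaScreen streptavidin donor/nickel chelate acceptor beads (10 ug/mL final), 30 min dark, luminescence read.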
L3MBTL1 block: blocks human L3MBTL1; Q9Y468; AlphaScreen L3MBTL1–H3K9me1 peptide binding; Potency, µM (series often up to 57.1 µM), actives largely listed as inhibitors; actives 0.66% (n = 230,000); AID 485360; further: nearly all actives have a fitted effect of over 60% in size
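First, the protein-peptide complex forms for 30 min at room temperature (L3MBTL1 50 nM, biotinylated H3K9me1 peptide 75 nM). Next, compounds are pin-transferred and incubated 30 min. Finally, AlphaScreen beads are added and read after 30 min.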
Sfp inh: blocks B. subtilis Sfp PPTase activity; Biochemical Sfp PPTase activity, qHTS; Q9F4F7; actives 3.5% (n = 310,000); Potency, µM, hits mostly inhibitors;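 further: the enzyme is Sfp with the accession as filed and its product quenches rhodamine fluorescence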
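Reaction rates are the 30-min fluorescence difference (ex 525, em 598 nm) in wells containing 15 nM Sfp, 5 uM rhodamine-CoA and 12.5 uM BHQ-2-YbbR at pH 7.6 with 10 mM MgCl2.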
BAZ2B inh: blocks human BAZ2B; Potency, µM (highest dose often 114 µM), most hits filed as inhibitors; Q9UIF8; actives 4.4% (n = 360,000); AlphaScreen BAZ2B-H3K14Ac peptide displacement; further: nearly all actives have a fitted effect of over 60% in size
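Protein-peptide AlphaScreen: BAZ2B 50 nM, b-H3K14Ac 50 nM, 1x PBS pH 7.4 + 0.01% Tween-20. Preincubation 30 min RT; cpd 30 min RT (top 110 uM); beads 20 min RT, light-protected.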
G9a inh: inhibitors of human histone lysine methyltransferase G9a; actives 8.8% (n = 350,000); G9a H3K9 monomethylation, AlphaScreen, 2 h; AID 504332; Q96KQ7; Potency, µM (titrated, usually from 102 µM), actives largely listed as inhibitors; further: nearly all actives have a fitted effect of over 75% in size
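AlphaScreen detection with an anti-monomethyl H3K9 antibody quantified product after a 2 h room-temperature reaction containing 500 nM biotinylated H3K9 peptide, 20 µM SAM and 20 nM enzyme, which had been preincubated 15 min with compound.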
Of the large screens only hits and unclear results are named; the others gave an inactive call. The call rests on the fitted dose curve; in most records, active means well fitted curve in the direction sought with a large enough effect; inconclusive means small, poorly fitted or top-dose-only effect, or another doubt; inactive means no such curve, though single readings can be large; an effect the other way counts as inactive or inconclusive.

CCOC(=O)CN1C(=O)CC(c2ccc([N+](=O)[O-])cc2)C1=O (centres undefined)	G9a inh 45µM
O=c1c2oc3ccccc3c2n(Cc2ccc(Cl)cc2)c(=O)n1Cc1ccccc1	none (no result: L3MBTL1 block, Sfp inh)
CCOc1ccc(NC(=O)CSc2nc(-c3ccccc3)c3cc(OCC)ccc3n2)cc1	none (no result: L3MBTL1 block, Sfp inh)
COc1cc(C(C)=O)ccc1OCC(O)CNCC1(N2CCCCC2)CCCCC1 (centres undefined)	JMJD2A Tudor inh 3.2µM, HP1b binding inh inconclusive, Sfp inh inconclusive, BAZ2B inh 50µM, G9a inh 28µM
Fc1ccc(NC(=S)Nc2cccc3ccccc23)cc1	BAZ2B inh inconclusive, G9a inh 79µM
Cc1ccc2c(=O)cc(C(=O)Nc3c(C)n(C)n(-c4ccccc4)c3=O)oc2c1C	none (no result: L3MBTL1 block, Sfp inh)
Cc1ccc(C(=O)NCC(c2ccco2)S(=O)(=O)c2ccccc2)cc1C (centres undefined)	none (no result: L3MBTL1 block, Sfp inh)
C/C(Cn1cnc([N+](=O)[O-])n1)=N\NC(=O)c1cccc(F)c1	JMJD2A Tudor inh inconclusive
CCOC(=O)CSc1nc2ccccc2n2cnnc12	Sfp inh 56µM, G9a inh inconclusive
Cc1ccc(-c2nc(S(=O)(=O)c3ccccc3)c(N3CCN(c4ccccc4)CC3)o2)cc1	none (no result: L3MBTL1 block, Sfp inh)
S=c1[nH]nc(C2CCCCC2)o1	JMJD2A Tudor inh 20µM, G9a inh 28µM
C#CCOCCOCCOCCNc1nc(N2CCN(C(=O)[C@H](CCCCN)n3cc([C@@H](N)CC(C)C)nn3)CC2)nc(N2CCN(C(=O)[C@H](Cc3cc4ccccc4[nH]3)n3cc([C@@H](N)Cc4ccc(O)cc4)nn3)CC2)n1	JMJD2A Tudor inh 18µM
N#Cc1nc(Cc2cccc3ccccc23)oc1NCCCN1CCOCC1	BAZ2B inh inconclusive, G9a inh 50µM
O=C1C(=Cc2cccs2)C(=O)c2ccccc21	none
Cc1ccc(S(=O)(=O)n2nc(C)c(Br)c2C)c(C)c1C	G9a inh 70.8µM
COc1ccc(N2Cc3ccc(C(=O)N/N=C\c4ccc(O)cc4O)cc3C2)cc1	BAZ2B inh inconclusive, G9a inh 28.2µM (no result: JMJD2A Tudor inh, HP1b binding inh, L3MBTL1 block)
CCOc1ccccc1CNC(=O)c1ccc(CS(=O)Cc2cccc(Cl)c2)o1 (centres undefined)	none (no result: L3MBTL1 block, Sfp inh)
CC(c1nc2ccccc2c(=O)[nH]1)N1CCN(C)CC1 (centres undefined)	JMJD2A Tudor inh 70.8µM, HP1b binding inh inconclusive, G9a inh inconclusive (no result: L3MBTL1 block)
Cc1nc(Cl)cc(N/N=C/c2ccc(O)cc2)n1	none
CCOc1ccc(-n2c(Cc3cc(=O)[nH]c(=O)[nH]3)nnc2SCC(=O)NC2CCCC2)cc1	G9a inh inconclusive
CCn1c(C)cc(C=C2C(=O)c3ccccc3C2=O)c1C	G9a inh inconclusive
CCOc1ccc(CCNC(=O)CCc2c(C)nc3c(c(C)nn3-c3ccc(C)c(C)c3)c2C)cc1	none (no result: L3MBTL1 block, Sfp inh)
OCCNc1nc(Nc2ccc(Br)cc2)nc2ccccc12	Sfp inh 39.8µM, G9a inh 50.1µM (no result: L3MBTL1 block)
Cc1cc(Cl)c(OCCn2ccnc2)c(Br)c1	JMJD2A Tudor inh 18µM, HP1b binding inh inconclusive, Sfp inh inconclusive, BAZ2B inh inconclusive (no result: G9a inh)
Cc1ccc(C)c2[nH]c(=O)c(C(c3nnnn3CCc3ccccc3)N3CCOCC3)cc12 (centres undefined)	none
Cc1ccc(N2CCN(C(=O)c3cn(C)c4ccc(S(=O)(=O)N5CCC(C)CC5)cc4c3=O)CC2C)cc1 (centres undefined)	JMJD2A Tudor inh inconclusive (no result: L3MBTL1 block, Sfp inh, BAZ2B inh)
CN1C(=O)C(O)(CC(=O)/C=C/c2ccco2)c2cc(Br)ccc21 (centres undefined)	Sfp inh 44.7µM, G9a inh 35.5µM
Cc1cccc(CN2CCSCC2)c1	JMJD2A Tudor inh 20µM, HP1b binding inh inconclusive, BAZ2B inh inconclusive, G9a inh inconclusive
COc1ccc(NC(=O)c2ccco2)cc1NC(=O)c1cc(Cl)ccc1OC	none (no result: L3MBTL1 block, Sfp inh)
Cc1[nH]c2ccccc2c1Cc1n[nH]c(=S)o1	JMJD2A Tudor inh 79µM, G9a inh 8.9µM (no result: L3MBTL1 block)
c1ccc2c(C3=NNC(=NC4CC4)SC3)c[nH]c2c1	Sfp inh inconclusive, G9a inh 13µM
CCC(C)NC(=O)Cn1ncc2c(C)n(Cc3ccc(F)cc3)c(C)c2c1=O (centres undefined)	none (no result: L3MBTL1 block, Sfp inh)
COc1cccc2c1N(C)C(=O)CC21C=CC(=O)C=C1	none (no result: L3MBTL1 block, BAZ2B inh, G9a inh)
CCOc1ccc(N=Nc2c(=O)[nH]n3c(=O)cc(C)[nH]c23)cc1	JMJD2A Tudor inh 56µM, BAZ2B inh 50µM, G9a inh inconclusive
